Most compounds without a hit are left out; they make up all but 12% or so of the library.
NS1 function inh = blocks influenza NS1 protein function. 0.4% of 270,000 active. AID 2326. Potency, µM (top dose mostly 46.1 µM), for inactives: at the highest dose activity, positive = more growth; calls by dose curve; note: actives are rising curves; nearly all actives have a fitted effect of over 50% in size
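Read-out: OD600 growth recovery of NS1-expressing budding yeast. Cells grown overnight at 30C in -URA glucose medium, washed, resuspended and diluted 1:100 in 2% galactose assay medium, pH 6.0. Same strain lacking NS1 served as positive control.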
Pf growth 96h = inhibits malaria parasite growth, 96 h; P. falciparum luciferase reporter growth, 96 h; Potency, µM (highest dose often 28.7 µM), inactives show at the top dose activity change, negative = inhibition, usual class: inhibitors; 6.9% of 320,000 active; AID 504834; note: % is set by controls: 0 for no effect and ±100 for the full control effect
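Readout is luminescence from an integrated firefly luciferase in P. falciparum. Red cells, 2% hematocrit and 0.05% parasitemia final, were cultured with compound through two parasite generations (96 hours) at 37 C, 5% CO2.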
HCV inh = HCV inhibition; Huh7.5.1 HCVcc-Cre infection, luciferase reporter, 44 h; Potency, µM (highest dose often 41.8 µM), without a hit: top-dose activity change, negative = inhibition, usual class: inhibitors; 3.4% of 340,000 active; AID 651820; note: % is set by controls: 0 for no effect and ±100 for the full control effect
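Cells (1,000/well) were plated 4 h before compound, then infected with HCVcc-Cre virus (~0.5 moi). After 44 h further culture, infection was read as luciferase luminescence following a 15 min substrate incubation at room temperature.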
SARS PLpro yeast = inhibitors of SARS-CoV papain-like protease in yeast. S. cerevisiae expressing SARS-CoV PLpro, growth rescue. Potency, µM (titrated, usually from 32.9 µM), inactives show top-dose activity, positive = growth rescue, hits mostly activators. 0.19% of 330,000 active. AID 485353; calls by dose curve; note: 0% is about no effect; nearly all actives have a fitted effect of over 55% in size
Pf growth 48h = inhibits P. falciparum growth in the first generation, 48 h; 5.9% of 310,000 active; P. falciparum luciferase growth in erythrocytes, 48 h; Potency, µM (series often up to 28.7 µM), without a hit: top-dose activity change, negative = inhibition, actives largely listed as inhibitors; AID 504832; note: % is set by controls: 0 for no effect and ±100 for the full control effect
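Compounds are pin-transferred into medium, infected erythrocytes (2% hematocrit, 0.1% parasitemia final) are added, and plates sit one parasite generation at 37 C in 5% CO2. Detection reagent is then added and luminescence measured.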
AMA1 RON2 block = inhibitors of Plasmodium falciparum AMA1-RON2 interaction. AlphaScreen AMA1-biotinylated RON2 peptide binding. Potency, µM (top dose mostly 58.2 µM), for inactives: at the top dose activity change, negative = inhibition, actives largely listed as inhibitors. 0.2% of 360,000 active. AID 720542;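 note: 0% = vehicle wells and -100% = peptide control; nearly all actives have a fitted effect of over 45% in size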
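AMA1 (3D7) with his tag at 25 nM final met compounds first, then biotinylated RON2 peptide at 25 nM; detection used donor plus acceptor beads, 10 µg/mL apiece, read by AlphaScreen after 30 min at room temperature.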
* hit, by the source's call; u = inconclusive; x = not tested or not shown; [ ] = another dose, or the depositor's remark. Unless noted, calls come from the whole dose curve; as a rule, active = well fitted curve in the direction sought with a large enough effect; inconclusive = small, poorly fitted or top-dose-only effect, or another doubt; inactive = no such curve, though single readings can be large; an effect the other way counts as inactive or inconclusive. Potency is the fitted concentration of half-maximal effect.

SMILES	NS1 function inh	Pf growth 96h	HCV inh	SARS PLpro yeast	Pf growth 48h	AMA1 RON2 block
O=C(CSc1nnc2c(n1)[nH]c1ccccc12)OCc1ccccc1	-2.5%	u	21.5%	6.9%	14.7µM*	0.9%
O=C(CSc1ccccc1C(=O)O)NCC1CCCCC1	x	94.2%	16.3%	-0.3%	16.6%	12.3%
Cc1c(C(=O)NCc2ccco2)oc2ccccc12	-8.6%	-29.3%	9.3%	-3.9%	20.5%	-17.4%
Cc1ccc(CN2CCN(Cc3cccn3-c3ccccn3)CC2CCO)o1 (stereo not drawn)	-3.2%	-6.2%	10.0%	2.3%	6.2%	2.6%
O=C(CC1C(=O)NCCN1Cc1cccc(Oc2ccccc2)c1)NCCc1cnccn1 (stereo not drawn)	3.9%	u	19.9%	0.4%	-1.2%	32.0%
O=S(=O)(Nc1cccc2cccnc12)c1ccccc1	-45.4%	46.5%	u	-3.2%	3.7µM*	42.6%
CCN(CC)C(=O)C1=C(C)NC(=S)NC1c1cn(-c2ccccc2)nc1-c1ccc(Cl)cc1 (stereo not drawn)	u	u	-3.5%	4.3%	4.15µM*	30.5%
CN(CC(=O)Nc1ccccc1Cl)C(=O)c1ccc(COc2ccccc2)cc1	x	16.1%	u	-5.9%	-12.4%	-2.2%
Cc1sc2ncnc(OCC(=O)NC3CCS(=O)(=O)C3)c2c1C (stereo not drawn)	-4.6%	30.1%	21.0%	-0.7%	8.0%	-5.2%
Cc1nc(N2CCOCC2)c2cc(-c3ccccc3)sc2n1	-92.9%	u	u	-19.7%	x	0.0%
Cc1ccc(O)c(N=Nc2nccs2)c1	x	-66.7%	u	-8.3%	u	-15.3%
Cc1ccc(-c2nn3c(C)nnc3s2)cc1NC(=O)c1cccs1	3.5%	x	u	-6.3%	u	25.1%
COc1cc(NC(=O)CSc2nnc3n2C(C)(C)Cc2ccccc2-3)cc(OC)c1	-2.6%	4.15µM*	-7.3%	5.7%	u	-0.4%
O=C(c1ccccc1Oc1ccccc1)N1CCN(c2ccccc2)CC1	-57.9%	14.7µM*	-28.2%	-12.8%	u	-4.4%
Cc1ccc(S(=O)(=O)N2[C@@H](c3cccc(Cl)c3)C(C(=O)O)=CC[C@H]2c2ccc3c(c2)OCO3)cc1	x	u	13.3%	0.3%	9.28µM*	-2.4%
CCC(=O)N1CCC2(CC1)Oc1ccc(F)cc1C(=O)C21CC(c2ccccc2)=NO1 (stereo not drawn)	-2.9%	u	0.6%[8.37 µM]	-1.1%	-13.3%	-7.2%
CCn1c(SCC(=O)N2CCCc3ccccc32)nc2ccccc2c1=O	-67.0%	77.3%	5.01µM*	-6.4%	u	-4.3%
CN1CCN(CC(O)Cn2c3ccccc3c3ccccc32)CC1 (stereo not drawn)	3.2%	-2.1%	u	0.2%	u	-1.5%
CSC1=NCCN1C(=O)Cc1ccc(-c2ccccc2)cc1	x	55.3%	u	-0.5%	26.4%	-19.9%
COC(=O)c1ccc(COC(=O)c2ccc(SC)cc2OC)cc1	-11.5%	u	-5.7%	18.9%	49.4%	25.4%
S=c1c2c(nc3nc[nH]n13)CCC2	-8.6%	1.65µM*	2.0%	-7.1%	2.08µM*	99.9%
COc1cc(CC(=O)NCC(C)(C)N2CCOCC2)cc(OC)c1OC	-1.1%	26.2%	17.7%	-0.9%	1.2%	29.3%
NS(=O)(=O)c1cccc(NC(=O)Cc2ccc(Cl)c(Cl)c2)c1	-4.7%	30.2%	5.0%	4.9%	3.1%	-2.2%
FC(F)(F)c1ccc(C2[C@H]3CN(Cc4cccnc4)[C@H](c4ccccc4)C34CC2(c2cccnc2)C4)cc1 (stereo partly drawn)	-41.4%	1.47µM*	u	-14.6%	1.85µM*	-9.6%
CNC(=S)NNC(=O)c1ccccc1Br	5.9%	9.28µM*	15.9%	17.1%	-16.1%	25.2%
O=C(Nc1ccc(S(=O)(=O)N2CCOCC2)cc1)C1CCN(S(=O)(=O)c2ccccc2)CC1	x	2.94µM*	u	-4.1%	u	-11.6%
